PP1 inh: PP1-alpha (human) inhibition in PP5 counter-screen; P62136; purified PP1alpha, OMFP fluorescence; inhibition, % at 6.7 µM; hit rate 0.9% among 320,000;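 active = inhibition above the mean inhibition of all tested compounds plus 3 SD, computed separately for each screening campaign, cut at about 15% in these data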
Target sequence (P62136 whole entry, looked up): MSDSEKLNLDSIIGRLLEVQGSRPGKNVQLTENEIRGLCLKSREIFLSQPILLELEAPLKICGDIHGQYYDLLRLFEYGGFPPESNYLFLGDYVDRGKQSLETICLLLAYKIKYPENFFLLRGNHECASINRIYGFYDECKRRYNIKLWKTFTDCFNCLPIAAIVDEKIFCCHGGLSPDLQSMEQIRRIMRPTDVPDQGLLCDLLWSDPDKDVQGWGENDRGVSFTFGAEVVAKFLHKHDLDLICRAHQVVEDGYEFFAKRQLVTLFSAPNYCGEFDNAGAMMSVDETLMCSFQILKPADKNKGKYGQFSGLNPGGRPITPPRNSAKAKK
B2AR ag: agonists of human beta-2 adrenergic receptor inducing internalization. P07550. Am2.2-beta2AR cells, FAP receptor internalization, flow cytometry. response, % (no concentration beside the values). hit rate 0.43% among 340,000. AID 504454;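 active = response above a set limit, near 3 SD of response in nonfluorescent compounds, cut at about 42% in these data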
Exocytosis inh: blocks lytic granule exocytosis; TALL-104 LAMP-1 surface exposure, flow cytometry; cells stimulated with thapsigargin and PMA; hit rate 0.66% among 360,000; AID 651702; inhibition, % at 10 µM;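 active = inhibition above about 55%, limit read from the data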
GRK2 inh: blocks RNA aptamer binding to human GRK2 | P25098 | bead flow cytometry, FAM-aptamer displacement from GRK2 | inhibition of aptamer binding, % at 10 µM | hit rate 0.59% among 330,000;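 active = inhibition of aptamer binding above 40%, roughly 3 SD of noise, on plates passing a quality check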;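 note: median bead fluorescence of bound FAM aptamer so fluorescent compounds give negative values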
NadD inh: NadD (S. aureus) enzyme inhibition. purified NadD enzyme, colorimetric absorbance read-out. inhibition, % at 20 µM. hit rate 0.78% among 360,000; in the data active = inhibition above about 26%
* hit, by the source's call. In the library only some 2.9% were active in any assay of this set; here they are far more common.

COc1cccc(OCC(=O)Nc2c3c(nn2-c2ccc(F)cc2)CS(=O)(=O)C3)c1 was read as PP1 inh -2, B2AR ag 1, Exocytosis inh 17, GRK2 inh 0 and NadD inh -1.
Screening CCCn1c(C(C)Nc2nc(-c3ccc(OC)cc3)cs2)nc2ccccc21 (configuration not stated) returned PP1 inh -1, B2AR ag -6, Exocytosis inh -3, GRK2 inh 4 and NadD inh 2.
CC(C)(C)OC(=O)N1CCC(NC(=O)c2[nH]cnc2C(=O)Nc2cccc(Cl)c2)CC1 was read as PP1 inh -2, B2AR ag -1, Exocytosis inh 9, GRK2 inh 2 and NadD inh 12.
Screening CCN(CC)CC(C)(C)C(=O)/C=C/c1ccc(/C=C/C(=O)C(C)(C)CN(CC)CC)cc1 returned B2AR ag 46*, Exocytosis inh 50 and NadD inh -2.
For CCCCC(=O)Nc1ccc2c3c(cccc13)CC2 the results were PP1 inh 0, B2AR ag 46*, Exocytosis inh 1, GRK2 inh 9 and NadD inh -4.
`Cc1cc(-c2ccc(N=Nc3c(S(=O)(=O)O)cc4cc(S(=O)(=O)O)cc(N)c4c3O)c(C)c2)ccc1N=Nc1c(S(=O)(=O)O)cc2cc(S(=O)(=O)O)cc(N)c2c1O` gave PP1 inh 76* and GRK2 inh 98*.
Screening CCOC(=O)C1=CC[C@@H](c2ccccc2)N(S(=O)(=O)c2ccc(C)cc2)[C@H]1C=C(C)C returned Exocytosis inh 8 and NadD inh -3.
`Cc1c(C)c(C)c2[nH]c(-c3ccc4c(c3)OCO4)nc2c1C` gave PP1 inh 6, B2AR ag 8, Exocytosis inh 61*, GRK2 inh 1 and NadD inh 7.
`CN1CCN(CC(=O)Nc2ccc(OCc3ccccc3)cc2)CC1` gave PP1 inh -1 and GRK2 inh 0.
O=C(NC1CCN(Cc2ccccc2)CC1)c1ccccc1Cl was read as PP1 inh 5, B2AR ag 2, Exocytosis inh 2, GRK2 inh 0 and NadD inh -3.
Screening Cc1cc(C)n(CCCNC(=O)C(C)(C)Oc2ccc(Cl)cc2)n1 returned PP1 inh -1, B2AR ag -4, Exocytosis inh 4, GRK2 inh 1 and NadD inh -11.
For CC(=O)N1N=C(c2ccc3ccccc3c2)OC1(C)C the results were PP1 inh -2, B2AR ag -7, Exocytosis inh -6, GRK2 inh 5 and NadD inh -5.
`CC1=C(C#N)C(=O)N(C2CCS(=O)(=O)C2)C(=O)/C1=C\c1ccco1` (configuration not stated) gave PP1 inh 35* and GRK2 inh 100*.
Cc1cccc2c(N=NC(=O)c3ccc(NS(=O)(=O)c4cccs4)cc3)c(O)[nH]c12 was read as PP1 inh 16*, B2AR ag -3, Exocytosis inh 0, GRK2 inh 5 and NadD inh 61*.
`O=C(CSc1nc2ccccc2n1CCc1ccccc1)c1ccc(O)c(O)c1` gave B2AR ag -7, Exocytosis inh 0 and NadD inh 36*.
For Cc1cc(=O)oc2cc(OCC(=O)Nc3cccc(S(=O)(=O)N(C)C)c3)ccc12 the results were PP1 inh 0, B2AR ag 8, Exocytosis inh -3, GRK2 inh 56* and NadD inh -2.
Screening Cc1[nH]c2ccccc2c1C(=O)C(=O)NC1CC(=O)N(c2ccc(F)cc2)C1 (configuration not stated) returned PP1 inh -8, B2AR ag 5, Exocytosis inh -3, GRK2 inh 2 and NadD inh -3.
COc1cc(CC(=O)NC2CCCc3ccccc32)cc(OC)c1OC (configuration not stated) was read as PP1 inh -3, B2AR ag -3, Exocytosis inh 60*, GRK2 inh 0 and NadD inh -4.
For COc1ccc(NC(=O)CCC(=O)c2ccc(-c3ccccc3)cc2)cc1 the results were PP1 inh 16*, B2AR ag 0, Exocytosis inh -3, GRK2 inh 0 and NadD inh 4.
For CCOc1ccc2nc3cc(N=Nc4ccc(N)nc4N)ccc3c(N)c2c1 the results were B2AR ag 30, Exocytosis inh -4 and NadD inh 32*.
